Screen size: about 2,300 compounds; about 1,400 (61%) were called active. Not shown: some 29% with an inconclusive outcome. The set was probably picked from earlier hits. This is one part of the list. Values without a mark were called inactive. Calls come from the whole dose curve; as a rule, active = well fitted inhibition curve with a large enough effect; inconclusive = small, poorly fitted or top-dose-only effect, or effect the other way; inactive = no such curve, though single readings can be large or run the other way.
% is set by controls: 0 for no effect and ±100 for the full control effect; potency is the fitted concentration of half-maximal effect.

This assay can be described thus: Confirmation screen for delayed death inhibitors of the malarial parasite plastid, 96 hour incubation. Note: nearly all actives have a fitted effect of over 60% in size. The settings on record: P. falciparum luciferase growth in erythrocytes; series mostly up to 28.7 µM; activity change, negative = inhibition: at the top concentration. An excerpt: The goal of this screen is to discover new antimalarial compounds that act by inhibiting the development of the apicoplast in the malarial parasite Plasmodium falciparum. The biochemical processes that make this organelle essential for erythrocytic stage parasites are not well understood. However, antibiotics, such as azithromycin and tetracycline, which target the apicoplast translational machinery, have a potent antimalarial effect. […] We have developed a cell-based assay that measures parasite growth based on the expression of an integrated copy of a firefly luciferase reporter. To detect small molecules that cause this "delayed death phenotype, erythrocytes infected with the luciferase-expressing parasites were incubated with compounds for either one or two generations, corresponding to 48 and 96 hours, respectively. Compounds that inhibit parasite growth in the second generation, but not the first, should be enriched in antimalarials that target the apicoplast. Growth inhibition is detected by a decrease in luciferase activity. MLPCN Grant: R21 NS059500 Assay Provider: David Fidock and Eric Ekland, Columbia University Keywords: NIH Roadmap, MLPCN, MLI, MLSMR, qHTS, NCGC, qHTS, malaria, luciferase, viability
Four microliters of culture medium (RPMI 1640 with 0.5% w/v Albumax (GIBCO), 24 mM sodium bicarbonate and 10 ug/mL gentamycin) were dispensed by a Multi-drop Combi into white solid 1536-well plates (Grenier) and 23 nL compound was added by a pin tool. Four microliters of infected erythrocytes (2% hematocrit, 0.1% parasitemia final concentration) in culture medium were dispensed and the plates incubated for 96 hours at 37 C in 5% CO2. Two microliters of luciferase detection reagent was added and luminescence was detected by a ViewLux (PerkinElmer) reader
Take `COc1ccc(NS(=O)(=O)c2cc(OCC(N)=O)c(C)cc2Cl)cc1`: the Potency is 5.01 µM (active).
As for `COc1cccc(C(=O)NC2CC(C)(C)Cc3c2cnn3-c2cccc(F)c2)c1OC` (configuration not stated), the Potency was 12.6 µM (active).
The same measure, in the same setting: in the case of `CCC(=O)OC1C(N(C)C)CC(C)O[C@H]1O[C@H]1[C@H](C)[C@@H](O[C@H]2CC(OC)[C@@H](O)C(C)O2)[C@H](C)C(=O)O[C@@H](CC)[C@](C)(O)[C@@H](O)[C@H](C)C(=O)[C@@H](C)C[C@]1(C)O` (some centres not stated) it was 10 µM (active).
For the compound `CN(C)c1ccc(CNc2ncnc3sccc23)cc1`, the “activity change, negative = inhibition” value is -14.9%.
With `COC(=O)c1ccc(CNCC(=O)Nc2ccc(C(=O)OC)cc2)cc1`, the “activity change, negative = inhibition” value is -15.1%.
`COCCNC(=O)/C(C#N)=C/C=C/c1ccccc1[N+](=O)[O-]`: the Potency was 10 µM (active).
Same read-out and setting: with `O=[N+]([O-])c1cncc([N+](=O)[O-])c1Nc1cccc(O)c1` the figure was 12.6 µM (active); with `N#Cc1c(N2C(=O)Nc3ccccc3N2O)sc2c1CCCCCC2`, 14.1 µM (active); with `CC(C)(C)NC(=O)[C@H]1CN(Cc2cccnc2)CCN1C[C@@H](O)C[C@@H](Cc1ccccc1)C(=O)N[C@H]1c2ccccc2C[C@H]1O`, 3.98 µM (active).
Still for that read-out and setting: in the case of `O=C1CN(C(=O)c2ccc(Cl)c(S(=O)(=O)N3CCc4ccccc43)c2)c2ccccc2N1` it was 12.6 µM (active).
On to `CN(Cc1cccc(Cl)c1Cl)C(=O)c1ccc(NC(=O)CC#N)cc1`, for which the Potency was 4.47 µM (active).
The same measure, in the same setting: with `Clc1ccc(-c2c[n+](Cc3ccc(Br)cc3)c3n2CCCCC3)cc1` the figure was 0.0251 µM (active); with `N#Cc1ncc(-c2ccc3c(c2)OCCOCCOCCOCCOCCO3)nc1C#N`, 12.6 µM (active).
Same read-out and setting: in the case of `Cc1cc(C)cc(CC(Cc2nc3ccccc3[nH]2)c2nc3ccccc3[nH]2)c1` (configuration not stated) it was 1.12 µM (active).
In the case of `CCCCN(C)CCCNC(=O)c1cc(=O)[nH]c2ccc(S(=O)(=O)N3CCCCC3C)cc12` (configuration not stated), the Potency is 1.12 µM (active).
Same read-out and setting: with `CC(C)CC1c2[nH]c3ccccc3c2CCN1CCCn1cccn1` (configuration not stated) the figure was 8.91 µM (active); with `COc1ccc(OC)c(CCNC(=O)CCn2nc(C)c3c(C)n(-c4ccccc4)nc3c2=O)c1`, 5.62 µM (active); with `CC1C/C(=C/c2ccncc2)C(=O)/C(=C/c2ccncc2)C1` (configuration not stated), 3.55 µM (active).
For `COc1cc2c(cc1OC)-c1cc(N3CCc4ccccc43)nc(=O)n1CC2`, the Potency is 5.01 µM (active).
Take `Cc1cccc(N2CCN(S(=O)(=O)c3ccc4c(c3)NC(=O)CO4)CC2)c1C`: the Potency is 11.2 µM (active).
Turning to `COc1cc2c(cc1OC)CN(C(=O)COc1ccccc1C#N)CC2`, the “activity change, negative = inhibition” value was -97.4%.
As for `C[C@@H](CN1C2=NC[C@H](Cc3ccc(O)cc3)N2C[C@H]1Cc1ccc(O)cc1)NC(=O)CCC1CCCCC1`, the Potency is 5.62 µM (active).
On to `Nc1c(N(Cc2ccco2)C(=O)c2ccc(Br)cc2)c(=O)[nH]c(=O)n1Cc1ccccc1`, for which the “activity change, negative = inhibition” value is -7.43%.
For the compound `COc1ccc(NC(=S)N2CCC(Cc3ccccc3)CC2)cc1OC`, the Potency is 12.6 µM (active).
The same measure, in the same setting: with `O=C(NCCCN1CCCC1)c1ccc2c(c1)N(Cc1ccccc1F)C(=O)c1ccccc1S2=O` (configuration not stated) the figure was 11.2 µM (active).
On to `CCOC(=O)c1ccc(Nc2nc(=O)c3cccnc3s2)cc1`, for which the “activity change, negative = inhibition” value is 4.59%.
Regarding `O=C(CCN1C(=O)C2CC=C(Cl)CC2C1=O)NCc1ccccc1` (configuration not stated), the “activity change, negative = inhibition” value was -21.1%.
Turning to `CC(=O)c1ccccc1OCC(O)CN1CCN(C(c2ccccc2)c2ccccc2)CC1` (configuration not stated), the Potency is 3.55 µM (active).
On the same count and under the same terms, with `COc1ccc(OC)c(/C=C/c2c([N+](=O)[O-])c(=O)n(C)c(=O)n2C)c1` the figure was 12.6 µM (active).
The same measure, in the same setting: with `O=S(=O)(Nc1cccc2ncccc12)c1cccs1` the figure was 3.55 µM (active).
The same measure, in the same setting: in the case of `CCCn1c(=NC(=O)CCS(=O)(=O)c2ccccc2)sc2cc(S(N)(=O)=O)ccc21` it was 12.6 µM (active).
Turning to `CCOc1ccc(/C=C/[N+](=O)[O-])c2ccccc12`, the Potency was 15.8 µM (active).
Same read-out and setting: with `CC1(C)CC(=O)C2=C(C1)OC1=C(C(=O)CC(C)(C)C1)C2c1ccc(O)cc1O` the figure was 7.08 µM (active).
Turning to `Cc1cccc(NC(=O)COC(=O)c2cccc3c2C(=O)c2ccccc2C3=O)c1C`, the Potency is 12.6 µM (active).
For `CCOC(=O)c1cc2c(nc1NC(=S)Nc1ccccc1)CC(C)(C)OC2`, the Potency was 12.6 µM (active).
Take `O=C(Nc1nnc(Cc2ccc(F)cc2)s1)Nc1ccccc1F`: the Potency was 12.6 µM (active).
Same read-out and setting: in the case of `COc1ccc(CN2CCN(C(=O)CCC(=O)Nc3nnc(C4CCCCC4)s3)CC2)cc1F` it was 10 µM (active).
For `COC(=O)COc1ccc(S(=O)(=O)NCCC2=CCCCC2)cc1Cl`, the “activity change, negative = inhibition” value was -17.4%.
With `Cc1ccc(C(=O)NC2CCCCC2)cc1S(=O)(=O)N1CCCC1`, the Potency was 10 µM (active).
Still for that read-out and setting: in the case of `Cc1ccc(-n2ncc3c(SCc4ccccn4)ncnc32)c(C)c1` it was 14.1 µM (active); in that of `CC(=O)NC1=C(Nc2ccc(N(C)C)cc2)C(=O)c2ccccc2C1=O`, 6.31 µM (active).
On the same count and under the same terms, in the case of `COc1ccc(N(CC(=O)N/N=C/c2cccnc2)S(=O)(=O)c2ccccc2)c(OC)c1` it was 6.31 µM (active); in that of `CC(C)C[C@H](NC(=O)c1[nH]cnc1C(=O)Nc1ccc(CNC(=O)OC(C)(C)C)cc1)C(=O)OC(C)(C)C`, 4.47 µM (active).
Still for that read-out and setting: in the case of `COc1cnc(-c2ccccn2)nc1N(C)c1ccccc1` it was 2 µM (active).
Turning to `CCOc1ccc(S(=O)(=O)Nc2cc(S(=O)(=O)N(CC)CC)ccc2N2CCCC2)cc1`, the Potency is 0.501 µM (active).
On to `O=C(c1cccs1)N1N=C(c2ccccc2)CC1c1ccccc1O` (configuration not stated), for which the Potency is 2.82 µM (active).
Still for that read-out and setting: in the case of `O=C(NCc1cccnc1)c1ccc(Cl)c(S(=O)(=O)N2CCOCC2)c1` it was 11.2 µM (active).
Same read-out and setting: with `Cc1cccc[n+]1CC(=O)Nc1ccc([N+](=O)[O-])cc1` the figure was 12.6 µM (active).
Consider `O=C(COc1ccccc1)N1c2ccccc2Sc2ccccc21`, for which the Potency was 11.2 µM (active).
Regarding `CC(C)(C)n1ncc2c(=O)n(Cc3ccccc3Br)cnc21`, the Potency is 12.6 µM (active).
On the same count and under the same terms, in the case of `COc1ccc(OC)c(C2=CC(=O)C[C@H](c3ccc4c(c3)OCO4)C2)c1` it was 12.6 µM (active).
Still for that read-out and setting: with `O=C(c1cccc(Cl)c1)c1nn(-c2ccccc2)c(=O)cc1C(F)(F)F` the figure was 6.31 µM (active); with `Cc1onc(-c2c(F)cccc2Cl)c1-c1nnc(-c2ccc(C(F)(F)F)cc2)o1`, 6.31 µM (active); with `Cc1ccccc1C(=O)N1CCN(c2ccc(NC(=O)c3ccc([N+](=O)[O-])o3)cc2)CC1`, 6.31 µM (active).
The same measure, in the same setting: in the case of `COc1ccc(OCCOc2ccc(S(=O)(=O)N3CCCC3)cc2C(N)=O)cc1` it was 10 µM (active).
With `N#CCc1nc(C(c2ccccc2)c2ccccc2)no1`, the Potency is 7.08 µM (active).
On the same count and under the same terms, in the case of `Cc1ccc(NC(=O)c2ccc3c(SCC(=O)O)c4c(nc3c2)CCCC4)c(Br)c1` it was 7.94 µM (active).

The values above are taken from PubChem BioAssay AID504848 (National Center for Advancing Translational Sciences (NCATS), 2011).
